# From the emibetuzumab library of Makowski et al. (2022)
# The list shows a part of the results. The true hit rate is not given.
# B1: VH:VL chains; a variant is named by its letters at X, in order (parent)
# chain 1: QVQLVQSGAEVKKPGASVKVSCKASGYTFTDYXMHWVRQAPGQGLEWMGXVNPNXXXTTYNQKFEGRVTMTTDTSTSTAYMELRSLRSDDTAVYYCARXNXLDXWGQGTTVTVSS
# chain 2: DIQMTQSPSSLSASVGDRVTITCSVSSSVSSIYLHWYQQKPGKAPKLLIYSTSNLASGVPSRFSGSGSGTDFTLTISSLQPEDFATYYCQVYSGYPLTFGGGTKVEIK
# Variants of: B1
# Assay: yeast display scFab, FACS + sequencing
# Conditions: with MET
# Outline: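 Two magnetic rounds on Protein A beads coated with HGFR-Fc, followed by FACS, were used to enrich a yeast surface scFab library mutated in the heavy-chain CDRs. FACS gated the top 50% antigen-positive cells after 3 h labelling at room temperature with 1 nM HGFR-Fc and anti-Myc in PBSB plus 1% milk. Binding to the antigen was scored positive when a sequence occurred in both antigen-positive samples from deep sequencing and negative when it occurred only in the input.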
row,Variant,antigen binding call
1,VATGDDGV,no binding
2,STAESSSF,no binding
3,DKTGNDVA,no binding
4,DRAGDDVY,no binding
5,YTGTSAVA,no binding
6,SAGRGSAA,no binding
7,SKGRGSAA,binds
8,VKGRGSAA,binds
9,VKGRADAA,no binding
10,VAGRGSAA,no binding
11,SEGRGDAA,no binding
12,VRGGGFGV,no binding
13,AAGRGFLD,no binding
14,VRGGGFGD,binds
15,VEGGGDGD,no binding
16,VRRANFLD,no binding
17,VRGRGFLD,binds
18,DRGGDDVV,no binding
19,YRARSAGY,binds
20,YRTKGAVY,binds
21,YRTRSAVY,binds
22,SEARSAVY,no binding
23,YRARSAVY,binds
24,DREEGAVY,no binding

row,Variant,antigen binding call
1,SEREADWF,no binding
2,VAGTGDWF,no binding
3,AETKGDGA,no binding
4,DGGRSAVF,no binding
5,ARRGSDLA,no binding
6,FRRTDFVA,no binding
7,FRRGSALA,binds
8,DRRGDAVA,no binding
9,FREGSAVA,no binding
10,FRRGSAVA,binds
11,FRRGDAVA,binds
12,DGGTNDGA,no binding
13,DAAGADWY,no binding
14,YRGRSSWS,binds
15,VRTEDSWS,no binding
16,YRAAGSWS,binds
17,AAAGGSWS,no binding
18,DRKGGDWS,no binding
19,YRARGSWS,binds
20,YRKGGSWS,binds
21,VAEKGDGA,no binding
22,YAEGGYGV chain 1 V68I,no binding
23,DTTGSDWY,no binding
24,VEGGGDVA,no binding

row,Variant,antigen binding call
1,SEARSDWF,no binding
2,VAGTGDAA,no binding
3,SATTDSVD,no binding
4,YRAEGAWS,binds
5,VEKGGDVS,no binding
6,SEARSSWS,no binding
7,YRKKTDWS,no binding
8,VRAGGDVF,no binding
9,SEARSAWS,no binding
10,YRARSAWS,binds
11,VRARGDVS,binds
12,YRARSSWS,binds
13,FAEGDDVA,no binding
14,ATTGGDGV,no binding
15,VGGTGSGY,no binding
16,VTEGGDVY,no binding
17,VEKGGDAA,no binding
18,VTERDDAV,no binding
19,DAATADSS,no binding
20,YAATADSS,no binding
21,YRARGSVS,binds
22,VAATADSS,binds
23,YRARGAVS,binds
24,YRARGAAS,binds

row,Variant,antigen binding call
1,YAEESDGS,no binding
2,STGEDDVY,no binding
3,DEEEGSAA,no binding
4,YRARGAGS,binds
5,YRARGAWS,binds
6,YKARGAWS,binds
7,YEEGTDWY,no binding
8,DREEGDGV,no binding
9,DEAGTAVA,no binding
10,VRGRDYGD,no binding
11,VRAGDSLS,no binding
12,VERGGFGS,no binding
13,VRTGAVGD,no binding
14,VRRGGSGS,binds
15,VKRRDSGD,no binding
16,VRGRAAGD,binds
17,ARRGGSGS,no binding
18,VKRGSSGD,binds
19,VRGRSSGS,binds
20,VAGRSFGS,no binding
21,AKGTASGD,no binding
22,VEKEGDAD,no binding
23,VKEKGDWV,no binding
24,DARGGDAA,no binding

row,Variant,antigen binding call
1,VAATASWV,no binding
2,SEARSDGS,no binding
3,VTGTGDAD,no binding
4,VRTEDDWS,no binding
5,VRGRSAWS,binds
6,VRAGGSGD,binds
7,VRRGGSGD,binds
8,DRGRDAWS,no binding
9,VRERGDGS,no binding
10,VRERGAGS,binds
11,VRERGDAS,no binding
12,SREAADWA,no binding
13,SEARSDWA,no binding
14,AARADSGY,no binding
15,VAATAAGA,no binding
16,DKTKGDWV,no binding
17,VRAGAAGS,binds
18,VRRGSAGD,binds
19,VTTKSAGD,no binding
20,VRAGADGV,no binding
21,VRRGSSGD,binds
22,ARRGSAVS,no binding
23,VRAGDDGS,no binding
24,VRAGAAGV,no binding

row,Variant,antigen binding call
1,VEGTSSGD,no binding
2,VRRGSAGS,binds
3,DKGEGAGV,no binding
4,STAESDVA,no binding
5,VRRETVSD,no binding
6,VRRGSASD,binds
7,VRRAADSD,no binding
8,YRRGGSGD,binds
9,SAGEGDVF,no binding
10,FKGRGAAV,binds
11,FTGRAAAV,no binding
12,VKEGGSAD,no binding
13,DEGGTSAD,no binding
14,FKGRGFVV,no binding
15,DRGRGSAD,binds
16,VKGRGSAD,binds
17,VKAGASAD,no binding
18,FRGRASAD,binds
19,DTGTSAAF,no binding
20,STGEADAS,no binding
21,YAEESDWV,no binding
22,ATGGAAGD,no binding
23,VGGTSDGA,no binding
24,FAGRGSAD,binds

row,Variant,antigen binding call
1,VKTKGVVD,no binding
2,FKGRGAAD,binds
3,FTGRGSAD,no binding
4,FAGRGSSD,no binding
5,VKGRGVVD,binds
6,FKGRGSAD,binds
7,VAGRGVGD,no binding
8,VAGGDDAV,no binding
9,FAEGAAGD,no binding
10,VGGTSSLD,no binding
11,DKRKGVSD chain 1 S88F,no binding
12,ATGRADGV,no binding
13,FRGRGSAD,binds
14,AAGRSDLV chain 1 R67H,no binding
15,FAGRSDWV chain 1 R67H,no binding
16,SEGGDAGD,no binding
17,SRTRDAGD,binds
18,SETTDAGD,no binding
19,FRTRDVGF,no binding
20,YRTRDSVA,binds
21,YTTRDDSD,no binding
22,FRTRDAGD,binds
23,YRTRDSLD,binds
24,STEASYLS,no binding

row,Variant,antigen binding call
1,VGRATVGS,no binding
2,FTRRSSLF chain 1 V111I,no binding
3,FRTRDALD,binds
4,FTTRDDSD,no binding
5,YRTRDSVD,binds
6,FRGRDFLD,no binding
7,FRTRDSLD,binds
8,SARKGDVA,no binding
9,VTGTGDVY,no binding
10,STGGDDGF,no binding
11,YAGGDDAV,no binding
12,DTKAADGV,no binding
13,DRAGDASD,no binding
14,YREGDASD,no binding
15,YRAGAASD,binds
16,YRAGSASD,binds
17,YRGKDASD,binds
18,AARADDAA,no binding
19,SEARSDAA,no binding
20,YAGEGFGV,no binding
21,VRERGAWD,binds
22,VKAGGSLY,binds
23,VTERGSLD,no binding
24,VRERGSWD,binds

row,Variant,antigen binding call
1,VKKTGDLY,no binding
2,VKAGGDVY,no binding
3,VRERGASD,binds
4,VGGTSSSA,no binding
5,AGGTSYSV,no binding
6,SARADSGV,no binding
7,VTGGDYAV,no binding
8,DEGTGAVA,no binding
9,VRKGGSVY,no binding
10,VRERGSLY,binds
11,YRARSSSD,binds
12,YRRGGSWD,binds
13,YRARGSWD,binds
14,YRARSSWD,binds
15,SEARSSSD,no binding
16,VAREDDLS,no binding
17,VEGGGDGA,no binding
